From the supplement of paper PMC9877034
Structures can show the parent of a compound that is named as a salt. In all, about 1,000 compounds were measured (“cFRET/donor change relative to DMSO, normalised to beta-lapachone positive control (supercomplex I-IV assembly)”: median about 0.18, lowest 2% from about -1 on). The full list was thinned out, with the lowest values kept by preference.

These compounds were tested on C2C12 (NDUFB8-AcGFP / COX8A-DsRed-Monomer FRET reporter) (assay: cFRET/donor change relative to DMSO, normalised to beta-lapachone positive control (supercomplex I-IV assembly) (fraction of beta-lapachone effect); higher = more respiratory supercomplex assembly). Details: 40 µM; 24 h.
Procedure: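 Cells were treated with 40 uM compound for 24 h and imaged on an IN Cell Analyzer 6000. Corrected FRET was divided by donor signal (cFRET/donor) and measured in two replicate experiments. The score is (mean cFRET/donor of compound - mean DMSO) / (mean beta-lapachone 40 uM - mean DMSO). Compounds flagged for prominent cell death, abnormal morphology or decreased cell number were excluded.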
Compound `O=c1ccc2ccc(O)c(O)c2o1` [Daphnetin] has a cFRET/donor change of 0.438.
With `COc1ccc(C2(O)OC(=O)C(c3ccc4c(c3)OCO4)=C2Cc2cc(OC)c(OC)c(OC)c2)cc1` (configuration not stated) the cFRET/donor change was 0.173.
Work on `O=C(NOC[C@H](O)CO)c1ccc(F)c(F)c1Nc1ccc(I)cc1F` yielded a cFRET/donor change of 0.21.
For `Cc1cn([C@H]2C[C@H](N=[N+]=[N-])[C@@H](CO)O2)c(=O)[nH]c1=O` [3'-Azido-3'-deoxythymidine], the cFRET/donor change was -0.184.
`COc1ccc(CCNc2nc(N3CCc4cc(OC)c(OC)cc4C3)c3cc(OC)c(OC)cc3n2)cc1OC` showed a cFRET/donor change of 0.14.
`C=C1C[C@@]23CC[C@H]4[C@@](C)(CCC[C@@]4(C)C(=O)O[C@@H]4O[C@H](CO)[C@@H](O)[C@H](O)[C@H]4O)[C@@H]2CC[C@]1(O[C@@H]1O[C@H](CO)[C@@H](O)[C@H](O)[C@H]1O[C@@H]1O[C@H](CO)[C@@H](O)[C@H](O)[C@H]1O)C3` [Stevioside] showed a cFRET/donor change of 0.0782.
For `COc1ccc(Br)cc1S(=O)(=O)NC(=O)/C=C/c1ccccc1Cc1ccc2ccccc2c1`, the cFRET/donor change was 0.583.
With `O=C(Nc1ccccc1C(=O)NC1CCCCNC1=O)c1cc2ccccc2s1` (configuration not stated) the cFRET/donor change was 0.384.
Compound `CC(N)=NCCCC[C@H](N)C(=O)O` [L-N6-(1-Iminoethyl)lysine hydrochloride] has a cFRET/donor change of -0.0938.
Compound `Cc1cc(Nc2ncc3cc(-c4c(Cl)cccc4Cl)c(=O)n(C)c3n2)ccc1F` has a cFRET/donor change of -0.253.
`CN(C)CCCc1cc(C(=O)Nc2ccc(-c3ccncc3)cc2)ccc1O` was tested, and the cFRET/donor change was 0.377.
With `Cc1ccc(S(=O)(=O)/C=C/C#N)cc1` the cFRET/donor change was 0.324.
For `CC(C)(NS(=O)(=O)c1ccc(Oc2ccc(F)cc2)cc1)C(=O)NO`, the cFRET/donor change was 0.196.
Compound `COc1cccc2c1[C@@H]1CN(CCCCn3c(=O)[nH]c4c(sc5ncc(-c6ccccc6)nc54)c3=O)C[C@@H]1CO2` [Fiduxosin hydrochloride] has a cFRET/donor change of -1.25.
`COc1cc(OC)c(C=C2C(=O)Nc3ccccc32)c(OC)c1` gave a cFRET/donor change of 0.382.
For `Cc1cc(Cl)ccc1OCCCC(=O)NO` [Droxinostat], the cFRET/donor change was 0.131.
Compound `c1ccc(C(NCCNC(c2ccccc2)c2ccccc2)c2ccccc2)cc1` has a cFRET/donor change of 0.0957.
`c1ccc2c(c1)CC(N1CCN(c3cccc4c3OCCO4)CC1)C2` showed a cFRET/donor change of 0.201.
For `C[C@H](c1ccc(F)cc1CCCC(=O)O)N(c1cc(F)ccc1F)S(=O)(=O)c1ccc(Cl)cc1`, the cFRET/donor change was 0.476.
Work on `CC[C@@]1(O)C(=O)OCc2c1cc1n(c2=O)Cc2cc3c(CN(C)C)c(O)ccc3nc2-1` [Topotecan hydrochloride hydrate] yielded a cFRET/donor change of -3.92.
`C=CC1=C(C)c2cc3[nH]c(cc4nc(cc5[nH]c(cc1n2)c(C)c5CCC(=O)O)C(CCC(=O)O)=C4C)c(C)c3C=C` [Protoporphyrin IX disodium] showed a cFRET/donor change of 3.12.
With `CCCCN(CC)c1nc(C)nc2c1c(C)cn2-c1c(C)cc(C)cc1C` the cFRET/donor change was 0.353.
Work on `CN(C)c1ccccc1CN1CCCN(Cc2ccccc2N(C)C)C1c1ccncc1` yielded a cFRET/donor change of 0.598.
`O=C(NOCC1CC1)c1cc(Br)c(F)c(F)c1Nc1ccc(I)cc1Cl` was tested, and the cFRET/donor change was 0.176.
With `COc1ccc2[nH]c([S@@+]([O-])Cc3ncc(C)c(OC)c3C)nc2c1` [Esomeprazole magnesium dihydrate] the cFRET/donor change was 0.951.
`N[C@H](C(=O)O)[C@H](Cc1ccccc1)C(=O)O` [L-Beta-threo-benzyl-aspartate] gave a cFRET/donor change of -0.122.
Compound `O=C(O)/C=C/c1cnc[nH]1` [4-Imidazoleacrylic acid] has a cFRET/donor change of 0.18.
`CC(C)[C@H](N)C(=O)OCC(CO)OCn1cnc2c(=O)[nH]c(N)nc21` (some centres not stated) [Valganciclovir hydrochloride hydrate] gave a cFRET/donor change of -0.064.
Work on `O=C(O[C@@H]1C[C@@H]2C[C@H]3C[C@H](C1)N2CC3=O)c1c[nH]c2ccccc12` [Dolasetron mesylate hydrate] yielded a cFRET/donor change of 0.115.
For `Nc1nc2ccc(Cl)cc2c2nc(-c3ccco3)nn12`, the cFRET/donor change was 0.163.
`C[C@]12C=CC(=O)C=C1CC[C@@H]1C2=CC[C@]2(C)[C@@H](C(=O)CN3CCN(c4cc(N5CCCC5)nc(N5CCCC5)n4)CC3)CC[C@@H]12` gave a cFRET/donor change of -1.85.
`CC[N+](CC)(CC)CCOc1ccc(/C=C/c2ccccc2)cc1` was tested, and the cFRET/donor change was 0.391.
Compound `Nc1ccn([C@@H]2O[C@H](CO)[C@@H](O)C2(F)F)c(=O)n1` [Gemcitabine hydrochloride] has a cFRET/donor change of 0.261.
`Nc1ccc(CCNc2ncnc3c2ncn3C2OC(CO)C(O)C2O)cc1` (configuration not stated) [N6-2-(4-Aminophenyl)ethyladenosine] showed a cFRET/donor change of 0.338.
`COc1cc(Nc2c(C#N)cnc3cc(OCCCN4CCN(C)CC4)c(OC)cc23)c(Cl)cc1Cl` [Bosutinib] gave a cFRET/donor change of 0.241.
`Cn1ccc2cc3c(cc21)CCN3C(=O)Nc1cccnc1` showed a cFRET/donor change of -0.716.
Work on `CCOC(=O)c1ccc(C#Cc2ccc3c(c2)C(C)(C)CCS3)nc1` [Tazarotene] yielded a cFRET/donor change of 0.454.
Compound `Nc1nc(=O)c(Br)c(-c2ccccc2)[nH]1` [Bropirimine] has a cFRET/donor change of -0.0226.
Compound `Cc1cc2c(cc1Cl)N(C(=O)Nc1cccc3ncccc13)CC2` has a cFRET/donor change of -0.136.
`CN1Cc2sccc2C(c2ccc(O)c(O)c2)C1` (configuration not stated) gave a cFRET/donor change of 0.596.
`O=c1ccc2c(OCCCCc3ccccc3)c3ccoc3cc2o1` [Psora-4] was tested, and the cFRET/donor change was 0.396.
In the case of `NCCS(=O)(=O)O` [Taurine], the cFRET/donor change is reported as -0.02.
Compound `O=C(Nc1ccc2[nH]ncc2c1)C1CCC1` [Rhodblock 6] has a cFRET/donor change of 0.156.
For `Cc1cc(NC2CCCCC2)nc(-n2nc(C)cc2C)n1`, the cFRET/donor change was 0.569.
Compound `CC(=O)/C=C1/C(=O)N(C)c2ccccc21` [Supercinnamaldehyde] has a cFRET/donor change of 0.0218.
Compound `CCCCCc1ccc(/C=C/C(=O)Nc2cc(Cl)ccc2C(=O)O)cc1` has a cFRET/donor change of 0.0865.
Work on `Nc1nc2ccc(Cl)cc2n2c(-c3ccccc3)nnc12` yielded a cFRET/donor change of -1.23.
Compound `C=C1C(=O)O[C@H]2[C@H]1CC/C(C)=C/CC[C@@]1(C)O[C@@H]21` [Parthenolide] has a cFRET/donor change of 0.366.
With `CCOc1ncc(S(=O)(=O)N2CCN(CC)CC2)cc1-c1nc(=O)c2nn(CCOC)c(CC)c2[nH]1` [Gisadenafil besylate salt] the cFRET/donor change was 0.0753.
In the case of `CN1CCC[C@@H]1Cc1c[nH]c2ccc(CCS(=O)(=O)c3ccccc3)cc12` [Eletriptan hydrobromide], the cFRET/donor change is reported as 0.314.
With `O=C1c2c(O)cc(O)cc2O[C@H](c2ccc(O)c(O)c2)[C@H]1O` (racemic) [(±)-Taxifolin] the cFRET/donor change was 0.226.
`O=C1/C(=C/c2cccs2)CC/C1=C\c1cccs1` was tested, and the cFRET/donor change was 0.584.
